Data taken from PubChem BioAssay.
Activity calls are given as the source filed them.

How the values were obtained:
Albumin (Bos taurus) = Albumin (Bos taurus) (UniProt P02769); experiment: compounds binding labelled BSA control protein – biochemical, small-molecule microarray, Alexa647 label, 635/667 nm fluorescence, artefact control for SMM control protein annotation, profiling panel (AID 1118); settings: BSA-A647 binding, fluorescence 635 nm, higher = more signal;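 note: score merges 667 nm emission intensity and signal-to-noise per printed compound spot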
[1] = probe aXIP binding to arrayed compounds – biochemical, NeuroSMM set, 635/667 nm fluorescence, primary screen (AID 1119); settings: small-molecule microarray, higher = more signal, called active from +8 up or from −8 down;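 note: probe is the protein aXip251-270 applied at 1 µg/mL to compound-printed slides; binding of probe to printed compounds measured as 667 nm fluorescence plus signal to noise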
[2] = probe aNOTCH3 binding on compound microarray – biochemical, small-molecule microarray, 635/667 nm fluorescence, primary screen (AID 1120); settings: higher = more signal;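 note: probe is a biotin-tagged antibody raised against NOTCH3 rather than NOTCH3 protein; score merges spot fluorescence near 667 nm with spot signal to noise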
[3] = probe aNOTCH2 binding on compound microarray – biochemical, small-molecule microarray, 635/667 nm fluorescence, primary screen (AID 1121); settings: higher = more signal;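 note: score merges feature fluorescence read at 667 nm with its signal to noise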
[4] = target: Carbonic anhydrase 2 (Homo sapiens) (UniProt P00918); experiment: compounds binding carbonic anhydrase 2 – biochemical, small-molecule microarray, Alexa647-labelled CAII, profiling panel (AID 1122); settings: CAII-A647 binding fluorescence, higher = more signal
[5] = COS7 lysate on small-molecule microarray, probe aHis, 635 nm (AID 1123); settings: COS7 cell lysate, fluorescence, higher = more signal;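 note: z-score combines 667nm fluorescence intensity with signal-to-noise per printed compound spot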
[6] = probe aLAP1 signal on lysate-treated microarray – cell lysate, small-molecule microarray, COS7 lysate, primary screen (AID 1124); settings: probe aLAP1, fluorescence, higher = more signal;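 note: lysate comes from COS7 cells expressing LAP1 and is applied at 0.3 µg/mL; score merges spot fluorescence near 667 nm with signal-to-noise over triplicate slides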
Sam68 (KHDRBS1) = experiment: compounds binding KHDRBS1 protein – biochemical, small-molecule microarray, 635 nm fluorescence, primary screen (AID 1125); settings: higher = more signal;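 note: score merges 667 nm channel intensity with signal to noise over triplicate slides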
[7] = system: Chordin-like protein 2 (CHRDL2); experiment: compounds binding chordin-like 2 – biochemical, small-molecule microarray, 635 nm fluorescence, primary screen (AID 1126); settings: fluorescence 635 nm, higher = more signal;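 note: printed compound slides probed with Chrdl2 protein at 4 µg/mL for 1 h at 4 C; score merges 667 nm emission intensity with signal to noise over three replicate slides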
[8] = target: Concanavalin-A (Canavalia ensiformis) (UniProt P02866); experiment: compounds binding concanavalin A lectin – biochemical, small-molecule microarray, Alexa647 label, 635 nm, artefact control for SMM control protein annotation, primary screen (AID 1127); settings: ConA-A647 binding fluorescence, higher = more signal;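 note: z combines 667 nm emission intensity with signal-to-noise across three replicate slides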
[9] = compounds binding Alexa647 anti-His antibody – biochemical, small-molecule microarray, 635 nm fluorescence, artefact control for SMM control protein annotation, primary screen (AID 1128); settings: higher = more signal;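 note: score merges feature fluorescence with signal-to-noise for each printed compound spot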
[10] = system: Human papillomavirus type 1a E7 protein (residues 1-88); experiment: HPV1a E7 small-molecule binders, primary screen, biochemical, small-molecule microarray, residues 1-88, 635 nm (AID 1129); settings: small-molecule microarray binding, fluorescence 635 nm; higher = more signal
[11] = target: Focal adhesion kinase 1 (Homo sapiens) (UniProt Q05397); experiment: PTK2 protein binding on printed compound slides – biochemical, small-molecule microarray, 635/667 nm fluorescence, BSA, DTT, primary screen (AID 1130); settings: 635 nm fluorescence, higher = more signal;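 note: composite of spot emission at 667 nm and signal to noise over triplicate slides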
[12] = system: Fibrinogen (Alexa647-labelled); experiment: Alexa647-fibrinogen binding to printed small molecules – biochemical, small-molecule microarray, 635/667 nm fluorescence, artefact control for SMM control-protein annotation, profiling panel (AID 1131); settings: fibrinogen-A647 binding fluorescence, higher = more signal;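 note: z-score merges 667 nm fluorescence with per-spot signal-to-noise over triplicate slides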
[13] = target: Follistatin (Homo sapiens) (UniProt P19883); experiment: FST protein binding to printed compounds – biochemical, small-molecule microarray, 635/667 nm fluorescence, primary screen (AID 1132); settings: 635 nm fluorescence, higher = more signal
[14] = target: Fibroblast growth factor 2 (Homo sapiens) (UniProt P09038); experiment: basic fibroblast growth factor binding to printed compounds – biochemical, small-molecule microarray, 635/667 nm fluorescence, primary screen (AID 1133); settings: FGF2, fluorescence 635/667, higher = more signal
[15] = JC-1 mitochondrial potential readout, lung cancer cells – cell-based, A549, JC-1 fluorescence, basal, 24 h, 100 nL, profiling panel (AID 1138); settings: higher = more signal;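 note: A549 lung adenocarcinoma cells under basal conditions with no added stimulus; test concentration not given here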
Lefty1 = Lefty1 protein binding to printed compounds – biochemical, small-molecule microarray, 635/667 nm fluorescence, primary screen (AID 1139); settings: fluorescence 635/667, higher = more signal
[16] = system: wheat germ agglutinin (Triticum aestivum), Alexa647-labelled; experiment: Alexa647-WGA lectin binding to printed small molecules – biochemical, small-molecule microarray, 635/667 nm fluorescence, artefact control for SMM control-protein annotation, profiling panel (AID 1140); settings: WGA-A647 binding, 635 nm fluorescence, higher = more signal;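 note: score merges 667 nm feature emission with signal to noise over triplicate slides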
[17] = target: Luciferin 4-monooxygenase (Photinus pyralis) (UniProt P08659); experiment: inhibition of purified Photinus pyralis luciferase – biochemical, luminescence, purified enzyme, 2006 set, primary screen (AID 1141); settings: purified firefly luciferase, SteadyGlo luminescence, 30 min; higher = more signal, called active from +8 up or from −8 down;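 note: cell-free assay with purified firefly luciferase at 100 ng per well in PBS; test concentration not given here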
Sequence of Luciferin 4-monooxygenase (Photinus pyralis) (P08659 whole entry, looked up): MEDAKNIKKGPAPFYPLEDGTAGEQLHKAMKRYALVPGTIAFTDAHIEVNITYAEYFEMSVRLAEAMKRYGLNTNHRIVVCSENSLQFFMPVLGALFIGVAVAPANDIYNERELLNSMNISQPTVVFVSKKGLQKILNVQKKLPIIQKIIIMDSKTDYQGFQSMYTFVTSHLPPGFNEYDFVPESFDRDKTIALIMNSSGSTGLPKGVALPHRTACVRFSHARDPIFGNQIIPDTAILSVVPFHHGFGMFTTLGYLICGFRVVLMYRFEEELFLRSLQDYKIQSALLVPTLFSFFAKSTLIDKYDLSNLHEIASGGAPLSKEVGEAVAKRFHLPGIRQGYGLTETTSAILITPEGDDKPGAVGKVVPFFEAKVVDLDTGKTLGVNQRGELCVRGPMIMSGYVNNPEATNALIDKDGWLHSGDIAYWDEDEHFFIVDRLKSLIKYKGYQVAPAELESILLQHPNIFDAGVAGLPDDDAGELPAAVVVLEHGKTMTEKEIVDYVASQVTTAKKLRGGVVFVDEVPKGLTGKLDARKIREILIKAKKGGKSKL

Sequence of Focal adhesion kinase 1 (Homo sapiens) (Q05397 whole entry, looked up): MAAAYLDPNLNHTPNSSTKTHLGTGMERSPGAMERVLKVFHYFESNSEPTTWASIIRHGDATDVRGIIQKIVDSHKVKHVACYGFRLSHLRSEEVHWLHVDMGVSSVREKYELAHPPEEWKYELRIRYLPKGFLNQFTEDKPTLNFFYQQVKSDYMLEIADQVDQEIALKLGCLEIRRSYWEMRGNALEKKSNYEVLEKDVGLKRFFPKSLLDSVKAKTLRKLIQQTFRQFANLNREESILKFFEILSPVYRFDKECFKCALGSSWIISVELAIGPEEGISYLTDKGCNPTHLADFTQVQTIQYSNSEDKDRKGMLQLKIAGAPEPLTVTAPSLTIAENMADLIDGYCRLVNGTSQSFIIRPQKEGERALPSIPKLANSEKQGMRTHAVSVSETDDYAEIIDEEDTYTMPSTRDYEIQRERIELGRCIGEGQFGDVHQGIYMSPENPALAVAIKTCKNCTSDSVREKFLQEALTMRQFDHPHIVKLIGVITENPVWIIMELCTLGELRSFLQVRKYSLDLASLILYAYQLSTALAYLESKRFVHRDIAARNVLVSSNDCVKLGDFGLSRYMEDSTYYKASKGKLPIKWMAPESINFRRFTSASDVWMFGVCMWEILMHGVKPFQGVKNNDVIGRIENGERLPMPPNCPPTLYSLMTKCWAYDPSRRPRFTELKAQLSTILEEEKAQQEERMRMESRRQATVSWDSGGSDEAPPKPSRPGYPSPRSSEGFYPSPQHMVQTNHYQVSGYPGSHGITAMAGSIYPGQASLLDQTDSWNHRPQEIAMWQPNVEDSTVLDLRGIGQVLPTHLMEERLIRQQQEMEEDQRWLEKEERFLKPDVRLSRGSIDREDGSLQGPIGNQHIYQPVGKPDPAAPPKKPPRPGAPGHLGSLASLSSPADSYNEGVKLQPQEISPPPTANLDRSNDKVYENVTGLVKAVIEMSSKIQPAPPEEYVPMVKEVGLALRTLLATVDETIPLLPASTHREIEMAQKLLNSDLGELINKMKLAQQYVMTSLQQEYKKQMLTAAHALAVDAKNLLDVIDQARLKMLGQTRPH
Sequence of Fibroblast growth factor 2 (Homo sapiens) (P09038 whole entry, looked up): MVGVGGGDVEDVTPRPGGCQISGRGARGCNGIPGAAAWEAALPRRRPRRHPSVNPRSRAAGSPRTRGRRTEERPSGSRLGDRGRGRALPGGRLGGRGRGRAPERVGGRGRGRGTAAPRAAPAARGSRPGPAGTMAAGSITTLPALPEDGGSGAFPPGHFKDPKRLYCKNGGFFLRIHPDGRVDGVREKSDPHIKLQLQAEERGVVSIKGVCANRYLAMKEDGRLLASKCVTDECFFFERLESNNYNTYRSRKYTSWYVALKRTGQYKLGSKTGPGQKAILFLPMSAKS
Sequence of Concanavalin-A (Canavalia ensiformis) (P02866 whole entry, looked up): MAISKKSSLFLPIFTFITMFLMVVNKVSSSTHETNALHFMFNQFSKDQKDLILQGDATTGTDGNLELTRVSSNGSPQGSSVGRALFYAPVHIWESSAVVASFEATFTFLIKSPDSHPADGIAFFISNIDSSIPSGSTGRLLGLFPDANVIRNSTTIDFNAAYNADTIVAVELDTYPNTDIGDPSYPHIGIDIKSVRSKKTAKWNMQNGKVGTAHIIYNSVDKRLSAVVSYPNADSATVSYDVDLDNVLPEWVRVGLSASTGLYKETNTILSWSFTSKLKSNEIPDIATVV
Sequence of Follistatin (Homo sapiens) (P19883 whole entry, looked up): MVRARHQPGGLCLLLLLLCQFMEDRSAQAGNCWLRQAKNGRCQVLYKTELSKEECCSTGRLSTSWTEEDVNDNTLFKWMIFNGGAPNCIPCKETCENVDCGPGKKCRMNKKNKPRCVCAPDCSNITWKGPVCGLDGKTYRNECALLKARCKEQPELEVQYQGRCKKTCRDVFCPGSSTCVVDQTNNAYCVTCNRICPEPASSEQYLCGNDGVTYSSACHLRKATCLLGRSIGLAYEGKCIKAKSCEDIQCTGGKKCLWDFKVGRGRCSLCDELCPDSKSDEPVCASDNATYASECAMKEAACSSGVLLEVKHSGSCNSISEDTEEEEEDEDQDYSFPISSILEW
Sequence of Albumin (Bos taurus) (P02769 whole entry, looked up): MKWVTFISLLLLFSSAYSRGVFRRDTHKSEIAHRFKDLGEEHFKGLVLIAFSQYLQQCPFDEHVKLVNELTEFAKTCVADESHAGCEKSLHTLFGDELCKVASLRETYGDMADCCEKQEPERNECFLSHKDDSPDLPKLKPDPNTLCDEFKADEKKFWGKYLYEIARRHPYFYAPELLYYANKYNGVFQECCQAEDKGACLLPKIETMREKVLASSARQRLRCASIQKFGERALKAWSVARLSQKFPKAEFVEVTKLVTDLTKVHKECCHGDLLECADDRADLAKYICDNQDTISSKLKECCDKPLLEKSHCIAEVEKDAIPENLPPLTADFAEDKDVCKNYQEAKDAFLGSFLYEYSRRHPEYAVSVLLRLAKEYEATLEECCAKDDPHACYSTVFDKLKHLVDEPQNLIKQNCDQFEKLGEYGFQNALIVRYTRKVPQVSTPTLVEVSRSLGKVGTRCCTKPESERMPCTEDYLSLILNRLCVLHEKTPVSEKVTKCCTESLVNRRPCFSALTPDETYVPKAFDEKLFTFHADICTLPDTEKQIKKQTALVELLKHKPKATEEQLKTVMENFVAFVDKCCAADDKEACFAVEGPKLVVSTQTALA

O=C(CS)NCCCCCNC(=O)[C@@H]1C[C@@H]2C(=O)N3CCC[C@H]3C(=O)N2[C@@H]1c1cccc(OCCO)c1
composite z-score (Albumin (Bos taurus)): -0.105
composite Z-score [1]: 1.11 (inactive)
composite z-score [2]: -0.284
composite z-score [3]: -0.258
composite z-score [4]: 0.747
composite z-score [5]: 2.18
composite z-score [6]: 0.503
composite z-score (Sam68 (KHDRBS1)): 0.246
composite z-score [7]: 0.712
composite z-score [8]: 0.91
composite z-score [9]: 2.66
composite z-score [10]: 1.21
composite z-score [11]: 0.515
composite z-score [12]: -0.561
composite z-score [13]: 1.28
composite z-score [14]: 1.24
z-score [15]: 0.777
composite z-score (Lefty1): -0.283
composite z-score [16]: -0.161
z-score [17]: -1.38 (inactive)

CC(=O)NCCCC[C@@H]1NC(=O)[C@H]2C[C@@H](C(=O)NCCCC[N+](C)(C)C)[C@@H](c3cccc(OCCO)c3)N2C1=O
composite z-score (Albumin (Bos taurus)): -1.1
composite Z-score [1]: 2.16 (inactive)
composite z-score [2]: 0.204
composite z-score [3]: -0.0974
composite z-score [4]: 0.704
composite z-score [5]: 1.75
composite z-score [6]: 1.16
composite z-score (Sam68 (KHDRBS1)): 0.719
composite z-score [7]: 1.49
composite z-score [8]: 1.1
composite z-score [9]: 1.57
composite z-score [10]: -0.416
composite z-score [11]: 0.191
composite z-score [12]: 0.231
composite z-score [13]: 1.47
composite z-score [14]: 1.85
z-score [15]: 0.584
composite z-score (Lefty1): 1.71
composite z-score [16]: 0.552
z-score [17]: -1.42 (inactive)

CC(C)N1C(=O)C[C@@](C(=O)NCCCN(C)C)(c2ccc([N+](=O)[O-])cc2)[C@H]1c1ccc(CO)cc1
composite z-score (Albumin (Bos taurus)): -0.0399
composite Z-score [1]: 0.183 (inactive)
composite z-score [2]: 0.0628
composite z-score [3]: -0.0698
composite z-score [4]: 0.573
composite z-score [5]: -0.185
composite z-score [6]: 0.0653
composite z-score (Sam68 (KHDRBS1)): -0.579
composite z-score [7]: -0.0507
composite z-score [8]: -0.158
composite z-score [9]: -0.616
composite z-score [10]: -0.605
composite z-score [11]: -0.519
composite z-score [12]: 0.47
composite z-score [13]: 0.316
composite z-score [14]: 0.875
z-score [15]: -0.488
composite z-score (Lefty1): -0.0831
composite z-score [16]: -0.0539
z-score [17]: -0.287 (inactive)

C=C(C)c1cc2c(c(CCCCCC)n1)[Si](C(C)C)(C(C)C)OC2
composite z-score (Albumin (Bos taurus)): -0.923
composite Z-score [1]: -0.335 (inactive)
composite z-score [2]: -0.296
composite z-score [3]: -0.146
composite z-score [4]: -0.484
composite z-score [5]: -0.369
composite z-score [6]: -0.603
composite z-score (Sam68 (KHDRBS1)): -0.631
composite z-score [7]: -1.41
composite z-score [8]: -0.277
composite z-score [9]: 0.18
composite z-score [10]: -1.15
composite z-score [11]: -0.534
composite z-score [12]: -1.93
composite z-score [13]: -0.522
composite z-score [14]: -1.45
z-score [15]: -1.17
composite z-score (Lefty1): -0.174
composite z-score [16]: -1.19
z-score [17]: 0.903 (inactive)

CO[C@]12C=C(Br)[C@@H](C[C@@H]1c1cccc(C)c1)[C@@]1(CO1)C2=O
composite z-score (Albumin (Bos taurus)): 0.223
composite Z-score [1]: 0.379 (inactive)
composite z-score [2]: -0.0311
composite z-score [3]: -0.132
composite z-score [4]: 0.354
composite z-score [5]: 0.288
composite z-score [6]: -0.071
composite z-score (Sam68 (KHDRBS1)): 0.189
composite z-score [7]: 0.306
composite z-score [8]: 0.123
composite z-score [9]: 0.177
composite z-score [10]: -0.322
composite z-score [11]: -0.129
composite z-score [12]: -0.407
composite z-score [13]: 0.415
composite z-score [14]: 0.391
z-score [15]: -0.645
composite z-score (Lefty1): 0.802
composite z-score [16]: -0.0489
z-score [17]: 1.02 (inactive)

C=C(/C(=C/C[C@H](OC(=O)c1ccncc1)c1ccc(CO)o1)c1cc(C(=O)OC)ccc1OC)C(C)C
composite z-score (Albumin (Bos taurus)): 0.0703
composite Z-score [1]: -0.442 (inactive)
composite z-score [2]: -0.0414
composite z-score [3]: -0.116
composite z-score [4]: 0.541
composite z-score [5]: 1.4
composite z-score [6]: 0.285
composite z-score (Sam68 (KHDRBS1)): 1.05
composite z-score [7]: 0.85
composite z-score [8]: 0.557
composite z-score [9]: 2
composite z-score [10]: 1.02
composite z-score [11]: -0.0585
composite z-score [12]: 0.448
composite z-score [13]: 1.07
composite z-score [14]: 1.21
z-score [15]: -0.432
composite z-score (Lefty1): 1.14
composite z-score [16]: 0.433
z-score [17]: -1.32 (inactive)

O=C(N1CCCCC1)[C@@]1(CCS(=O)(=O)c2ccccc2)COC(c2ccc(OCCCO)cc2)=N1
composite z-score (Albumin (Bos taurus)): 0.107
composite Z-score [1]: 0.674 (inactive)
composite z-score [2]: 0.289
composite z-score [3]: 0.207
composite z-score [4]: 0.582
composite z-score [5]: 2.66
composite z-score [6]: 0.729
composite z-score (Sam68 (KHDRBS1)): 1.31
composite z-score [7]: 0.225
composite z-score [8]: 1.1
composite z-score [9]: 2.55
composite z-score [10]: 1.22
composite z-score [11]: 0.298
composite z-score [12]: 0.839
composite z-score [13]: 1.4
composite z-score [14]: 1.52
z-score [15]: 0.32
composite z-score (Lefty1): 0.126
composite z-score [16]: 0.848
z-score [17]: -0.0825 (inactive)

CCOC(=O)C1=CC[C@@H](c2ccccc2C(F)(F)F)N(S(=O)(=O)c2ccc(C)cc2)[C@H]1c1ccc(C#N)cc1
composite z-score (Albumin (Bos taurus)): 0.733
composite Z-score [1]: -0.554 (inactive)
composite z-score [2]: 0.223
composite z-score [3]: -0.0211
composite z-score [4]: 0.675
composite z-score [5]: 0.791
composite z-score [6]: 1.25
composite z-score (Sam68 (KHDRBS1)): 0.892
composite z-score [7]: 0.475
composite z-score [8]: 1.11
composite z-score [9]: 0.915
composite z-score [10]: 1.15
composite z-score [11]: -0.0446
composite z-score [12]: 0.647
composite z-score [13]: 0.507
composite z-score [14]: 0.437
z-score [15]: -1.92
composite z-score (Lefty1): -0.0373
composite z-score [16]: 1.08
z-score [17]: 1.47 (inactive)

CCOc1cc(C(O)C2C=CC3C(=O)N(C)C(=O)C3N2Nc2ccccc2)ccc1O (stereo not given)
composite z-score (Albumin (Bos taurus)): 1.04
composite Z-score [1]: 0.765 (inactive)
composite z-score [2]: 0.194
composite z-score [3]: 0.0931
composite z-score [4]: 0.827
composite z-score [5]: 1.28
composite z-score [6]: -0.438
composite z-score (Sam68 (KHDRBS1)): 1.22
composite z-score [7]: 0.0675
composite z-score [8]: 0.947
composite z-score [9]: 1.08
composite z-score [10]: 0.881
composite z-score [11]: 0.327
composite z-score [12]: 0.651
composite z-score [13]: 0.0506
composite z-score [14]: -0.153
z-score [15]: -0.203
composite z-score (Lefty1): -0.0696
composite z-score [16]: 0.974
z-score [17]: -1.2 (inactive)

O=C1O[C@H](c2ccccc2)[C@H](c2ccccc2)N2[C@H]1[C@@H](C(=O)O)[C@]1(C(=O)Nc3ccc(C#CC4=CCCCC4)cc31)[C@H]2c1ccc(O)cc1
composite z-score (Albumin (Bos taurus)): 0.562
composite Z-score [1]: 0.235 (inactive)
composite z-score [2]: 0.0445
composite z-score [3]: -0.105
composite z-score [4]: 0.627
composite z-score [5]: 1.51
composite z-score [6]: 0.384
composite z-score (Sam68 (KHDRBS1)): 0.712
composite z-score [7]: 0.285
composite z-score [8]: 0.997
composite z-score [9]: 0.687
composite z-score [10]: 0.394
composite z-score [11]: 0.0304
composite z-score [12]: 0.987
composite z-score [13]: 1.35
composite z-score [14]: 0.392
z-score [15]: -2.35
composite z-score (Lefty1): 0.841
composite z-score [16]: 0.362
z-score [17]: -2.89 (inactive)
